Screens: PubChem BioAssay, National Center for Advancing Translational Sciences (NCATS)
A selection: hits, their analogues and other compounds. The true share with any hit is near 7.5%.
KinaseGlo FLuc = counter-screen: inhibitors of Kinase-Glo firefly luciferase; Q27757; Kinase-Glo luciferase, ATP luminescence, 8 min; Potency, µM (series often up to 38.3 µM), hits mostly inhibitors; 200,000 tested, 0.28% active; AID 1379; note: nearly all actives have a fitted effect of over 60% in size
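Recombinant Kinase-Glo luciferase, 10 uM ATP (linear range), luciferin; imidazole pH 7.2 / KCl / MgCl2 / Tween / BSA buffer; 8 min RT; luminescence.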
NPC1 promoter act = activates the NPC1 promoter; Huh7 NPC1 promoter luciferase reporter, 24 h; Potency, µM (series often up to 9.22 µM), actives largely listed as activators; 320,000 tested, 2.4% active; AID 485313; note: nearly all actives have a fitted effect of over 60% in size
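Cells: Huh7 expressing luciferase under the NPC1 promoter, 1500/well. Seeded 2 h, compound added, incubated 24 h at 37 °C. Luciferase reagent, 10 min ambient, then luminescence.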
ELG1 genotoxic = genotoxicity induction in ELG1-luciferase HEK293T cells; HEK293T ELG1-luciferase reporter, luminescence, 16 h; Potency, µM (titrated, usually from 46 µM), hits mostly activators; 330,000 tested, 1.3% active; AID 504466; note: nearly all actives have a fitted effect of over 60% in size
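HEK293T cells expressing luciferase-tagged ELG1 were treated with compound or DMSO for 16 hr at 37°C. Luciferase activity was then read after 30 min with ONE-Glo at room temperature; rising signal flags genetic stress.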
FLuc counter = counter-screen for miR-21 project: firefly luciferase inhibitors or activators. purified FLuc, Km substrates, luminescence inhibition. Potency, µM (doses to about 57.5 µM), usual class: inhibitors. 360,000 tested, 6.9% active. AID 588342; note: nearly all actives have a fitted effect of over 55% in size
Target sequence (P08659 whole entry, looked up): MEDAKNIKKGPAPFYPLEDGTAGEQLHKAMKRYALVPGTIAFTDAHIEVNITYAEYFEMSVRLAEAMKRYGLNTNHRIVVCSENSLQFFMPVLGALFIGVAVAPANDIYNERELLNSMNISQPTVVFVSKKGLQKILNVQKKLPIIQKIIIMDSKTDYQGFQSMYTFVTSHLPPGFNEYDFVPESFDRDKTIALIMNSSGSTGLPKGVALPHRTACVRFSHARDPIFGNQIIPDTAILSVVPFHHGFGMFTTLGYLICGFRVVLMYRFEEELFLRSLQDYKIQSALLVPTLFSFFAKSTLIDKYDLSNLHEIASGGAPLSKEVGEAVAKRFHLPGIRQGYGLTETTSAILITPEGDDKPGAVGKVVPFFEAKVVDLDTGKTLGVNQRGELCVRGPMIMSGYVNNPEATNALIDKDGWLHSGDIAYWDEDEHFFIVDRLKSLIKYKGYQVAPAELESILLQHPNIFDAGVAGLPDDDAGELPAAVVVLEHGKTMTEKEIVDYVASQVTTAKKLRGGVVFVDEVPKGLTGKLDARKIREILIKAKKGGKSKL
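Purified P. pyralis luciferase, 10 nM final, with Km-level 10 uM D-luciferin and 10 uM ATP in 50 mM Tris acetate pH 7.5, 10 mM Mg acetate, 0.01% Tween-20, 0.05% BSA; 6-point qHTS titration about 60 µM downward; luminescence read.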
Rab9 promoter act = activates the Rab9 promoter | Huh7 Rab9 promoter-luciferase reporter, luminescence, 24 h | Potency, µM (series often up to 9.22 µM), most hits filed as activators | 320,000 tested, 2.8% active | AID 485297; note: nearly all actives have a fitted effect of over 60% in size
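Measured in stably transfected Huh7 cells bearing a Rab9 promoter–luciferase construct: 24 h compound treatment at 37 °C, followed by luminescence detection.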
SMN2 splice enh = SMN2 splice variant enhancement; HEK293 SMN2-luciferase splicing reporter, luminescence, 30-36 h; Potency, µM (series often up to 46.1 µM), actives largely listed as activators; 210,000 tested, 2.8% active; AID 1458; note: nearly all actives have a fitted effect of over 55% in size
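HEK293 cells carry an SMN2 […]–luciferase reporter in which exon 7 inclusion puts luciferase in frame. Cells were plated 10-12 h before compound addition, then incubated 30-36 h at 37C. ONE-Glo luminescence was read; sodium butyrate at 4.5 mM final served as control.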
Numbers stand for hits; 0 = inactive; ? = inconclusive; - = not tested or not shown; [ ] = dose if it differs, or a comment. Calls come from the whole dose curve; as a rule, active = well fitted curve in the direction sought with a large enough effect; inconclusive = small, poorly fitted or top-dose-only effect, or another doubt; inactive = no such curve, though single readings can be large; an effect the other way counts as inactive or inconclusive.

SMILES	KinaseGlo FLuc	NPC1 promoter act	ELG1 genotoxic	FLuc counter	Rab9 promoter act	SMN2 splice enh
N#Cc1c(-n2ncnc2-c2ccccc2Cl)sc2c1CCCCC2	-	-	-	1.9µM	-	0
Cc1cccc(-n2cnc(C(=O)NC3CCCCCC3)c2)n1	0	2.51µM	?	15.1µM	3.55µM	?
CCCCc1ccc(/C(C)=N/Nc2cc(N3CCOCC3)nc(C)n2)cc1	-	0	0	?	0	-
Cc1cc(=O)[nH]c(N/N=C/c2ccccc2Cl)n1	-	0	0	0	0	-
Cc1cc(C)nc(Nc2nc3ccccc3s2)n1	0	?	?	?	?	3.2µM
CCN1C(=S)SC(=O)C1=C1C=C(C)N(CCO)C(C)=C1	0	1.3µM	5.2µM	7.6µM	1.4µM	0
CCc1cc2c(=O)c(-c3nc(C)cs3)coc2cc1OC(C)C(=O)NCCO (stereo not given)	0	0	0	11µM	0	0
O=C(Nc1nc2ccc(F)cc2s1)C1CCCO1 (stereo not given)	0	1.1µM	?	6.7µM	2.2µM	16µM
COc1cccc(-c2nnc(-c3ccccc3NC(=O)c3ccc(C(C)(C)C)cc3)o2)c1	-	0	0	2.4µM	0	-
O=S(=O)(Nc1cccnc1)c1ccc(Cl)cc1	0	0	0	0	0	0
COc1ccc(NC(=O)c2cc3ccccn3n2)cc1	0	1µM	1.2µM	2.1µM	?	6.3µM
Cc1cccc(C(=O)Nc2sc3c(c2C(=O)O)CCC3)c1	-	?	0	16.9µM	0	-
O=c1/c(=C/c2ccc(O)c([N+](=O)[O-])c2)sc2nc3ccccc3n12	0	0	0	6.7µM	0	0
CN(C)S(=O)(=O)c1ccc(C(=O)NCCOc2ccccc2)cc1	0	3.98µM	?	13.5µM	2.82µM	11.2µM
N#Cc1c2c(c(-c3ccccc3Cl)[nH]c1=S)CCCC2	0	0	0	0	0	0
CCOC(=O)Cc1csc(NC(=O)c2cccc(N3C(=O)CCC3=O)c2)n1	-	0	0	0	0	-
CC(C)C(NC(=O)c1ccc2c(c1)OCCO2)c1nc2ccccc2[nH]1 (stereo not given)	-	0	?	0	0	-
CCOc1ccc(-c2nonc2NC(=O)c2oc3c(C)c(C)ccc3c2C)cc1OCC	-	-	-	0	-	0
C/C(=N\Nc1ccccc1)c1cccc(N)c1	-	0	?	21µM	?	-
Cc1cc2[nH]c(=O)cc(-c3ccccc3)n2n1	-	?	?	9.5µM	?	-
O=C(c1cc(-c2ccc(F)cc2)on1)N1CCCc2ccccc21	0	0	?	10.7µM	?	?
N#Cc1ccccc1OCC(=O)Nc1ccccc1C(=O)NC1CC1	-	0	0	0	0	-
CC(C)(C)C(=O)N1CCN(c2ccc(NC(=O)c3ccc([N+](=O)[O-])o3)cc2)CC1	-	0	0	0	0	-
CCOc1ccc(-c2noc(-c3cccnc3)n2)cc1OC	0	?	0	13µM	0	0
COC(=O)c1ccc(NC(=O)c2ccccc2N(C)S(C)(=O)=O)cc1	0	0	0	0	0	0
SMILES	KinaseGlo FLuc	NPC1 promoter act	ELG1 genotoxic	FLuc counter	Rab9 promoter act	SMN2 splice enh
Cc1cc(Cl)ccc1OCCCC(=O)N1CCCCC1	0	?	?	21.3µM	?	0
CCc1ccc(S(=O)(=O)c2cn(CC)c3cc(N4CCOCC4)c(F)cc3c2=O)cc1	-	-	-	0	-	-
C/C(=N\Nc1nc2ccccc2[nH]1)c1ccc2c(c1)OCO2	0	0	0	26.9µM	0	0
CS(=O)(=O)c1cccc(C(=O)OCC(=O)c2ccc3c(c2)OCCO3)c1	-	0	0	1.7µM	0	-
O/N=C/c1ccc2ccccc2c1	0	0	0	0	0	-
Cc1ccc(NS(=O)(=O)c2cnc(N)nc2)c(C)c1	-	-	-	0	-	-
CC(=O)c1c(C)[nH]c(C(=O)Nc2cccc(S(=O)(=O)N(C)C)c2)c1C	0	0	?	0	?	11µM
Cc1ccc(C)c(NC(=S)c2ccc3ccccc3n2)c1	0	?	?	5.36µM	3.16µM	11.2µM
O=C(N/N=C/c1ccccn1)c1ccc(N/N=C/c2ccccn2)cc1	0	0	0	2.4µM	2.2µM	14µM
COc1cccc(C(=O)NCCSc2ccc(F)cc2)c1	0	?	0	19µM	?	13µM
C/C(=N\NC(=O)c1ccco1)c1ccc(NC(=O)c2ccccc2)cc1	0	?	0	?	?	?
CC1Cc2cc(/C=C3/SC(N4CCC(C(N)=O)CC4)=NC3=O)ccc2O1 (stereo not given)	-	0	0	?	0	-
COC(=O)COc1cccc(NC(=O)c2cccc(C)c2)c1	0	0	0	?	0	0
Nc1c(C(=O)Nc2ccccc2F)sc2nc3c(cc12)CCCCCC3	-	-	-	0	-	0
CCNC(=S)N1N=C2c3ccccc3CCC2C1c1ccc(F)cc1 (stereo not given)	-	0	0	0	0	-
CCOC(=O)c1ccc(-c2ccc(C=O)o2)cc1	-	?	?	24µM	?	-
Cc1cccc(NC(=O)C2CC(=O)NC(Nc3nc4ccccc4s3)=N2)c1 (stereo not given)	0	0	0	0	0	0
Cc1ccccc1NC(=O)c1sc2nc(-c3ccncc3)ccc2c1N	-	-	-	0	-	0
COc1cccc(NC(=O)c2cccc(N3C(=O)C4C5C=CC(C5)C4C3=O)c2)c1 (stereo not given)	-	0	0	?	0	-
O=C(Nc1ccc(Br)cc1F)c1ccc2c(c1)OCCO2	-	0.28µM	?	0.54µM	0.13µM	-
Cc1ccc(-c2cnc(SCC(=O)N3CCCc4ccccc43)n2C)cc1	0	0	0	19µM	0	0
CCC1CCc2c(sc(NC(=O)c3cccnc3)c2C(N)=O)C1 (stereo not given)	0	0	?	?	?	0
COc1ccccc1OCC(=O)Nc1nc2c(s1)CCCC2	-	0	0	0	0	-
Cc1ccc2c(c1)-c1c(c(C(=O)NCCc3ccccc3)nn1C)CS2	-	-	-	0	-	-
O=[N+]([O-])c1ccccc1S(=O)(=O)Nc1ccc(-c2ccc(N3CCOCC3)nn2)cc1	-	0	0	?	0	-
O=C(NC1=NCCS1)c1ccc(Br)s1	0	3.5µM	7.3µM	7.6µM	3.5µM	11µM
CCN(CC)C(=O)c1sc(NC(=O)c2ccc(OC)c([N+](=O)[O-])c2)c(C#N)c1C	0	0	0	0	0	0
c1coc(C2=Nc3cccc4cccc(c34)N2)c1	0	0	0	?	0	0
CC(=O)N1CCN(C(=O)c2ccc3oc(CCCc4ccccc4)nc3c2)CC1	-	0	0[9.26 µM]	0	0	-
CC(C)(C)c1ccc(C(=O)N2CCCCC2CCN2CCCCC2)cc1 (stereo not given)	-	-	-	0	-	0
